# Test results taken from publication PMC5540273 (PLoS ONE, 2017).
# How the values were obtained:
# MST1 = tested on: T1, MST1
# T1 construct: gene STK4
# LZK = tested on: T2, LZK
# T2 construct: gene MAP3K13
# MEK2 = tested on: T3, MEK2
# T3 construct: gene MAP2K2
# MEK4 = tested on: T4, MEK4
# T4 construct: gene MAP2K4
# MINK = tested on: T5, MINK
# T5 construct: gene MINK1
# 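Note: kd values determined as follow-up on hits from a single-replicate KINOMEscan panel screen.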
smiles,measurement,setting,value
COc1cccc(C2=C(Nc3cc(Cl)c(O)c(Cl)c3)C(=O)NC2=O)c1 [SB-390767],Kd,LTK,> 10 µM
same,Kd,MST1,1.8 µM
same,Kd,NEK2,> 10 µM
same,Kd,PAK3,> 10 µM
COc1cccc(NC(=O)Nc2ccc(C)c(-c3ccc(C(=O)Nc4ccncc4)cc3)c2)c1 [GSK1398474],Kd,LYN,4.4 µM
same,Kd,MAK,> 10 µM
CC(=O)c1c(C)c2cnc(Nc3ccc(N4CCNCC4)cn3)nc2n(C2CCCC2)c1=O,Kd,LZK,> 10 µM
COc1ccc(Nc2nccc(N3CCC(NC(=O)c4cc5ccccc5s4)C3)n2)cc1 (stereo not shown) [GSK1379738],Kd,MAK,> 10 µM
CNCc1ccc2nc(NC(=O)c3ccc(C(C)(C)C)cc3)cn2c1,Kd,MAP3K15,3.8 µM
Cc1ccc(NC(=O)c2ccc(Cl)cc2)cc1-c1ccc(C(=O)Nc2ccncc2)cc1 [GSK1398467],Kd,MARK2,> 10 µM
Cc1ccccc1Cn1ccn2c(=O)cc(N3CCOCC3)nc12 [GSK2269905],Kd,MARK4,> 10 µM
COc1ccc(-c2coc3ccc(-c4nnc(C)o4)cc23)cc1,Kd,MARK4,> 10 µM
CCc1ccc(-c2ccc3c(c2)-c2n[nH]cc2S(=O)(=O)N3C)cc1,Kd,MEK2,> 10 µM
O=C(Nc1n[nH]c2nc(-c3cccs3)c(Br)cc12)C1CC1 [SB-735297],Kd,MEK4,> 10 µM
O=c1cc(N2CCOCC2)nc2n(Cc3cccc(Cl)c3Cl)c3ccccc3n12 [GSK2299009],Kd,MELK,> 10 µM
NS(=O)(=O)c1cccc(N/C=C2\C(=O)Nc3ccc(S(=O)(=O)Cc4c(Cl)cccc4Cl)cc32)c1 [GSK398099],Kd,MINK,0.79 µM
CC(C)c1cc(-c2ccc3c(N)n[nH]c3c2)nc(N)n1 [GSK2250882],Kd,MKNK2,0.16 µM
CNC(=O)c1ccc(C)c(-n2c(C)cc(OCc3ccc(F)cc3F)c(Br)c2=O)c1,Kd,MKNK2,> 10 µM
Nc1nccc(-c2c(-c3ccc(F)cc3)ncn2C2CCN(Cc3ccccc3)CC2)n1 [SB-219980],Kd,NLK,0.14 µM
